Assay outcomes as filed in PubChem BioAssay.
Compounds with a hit are over-represented: about 9.4% of the library has one in this group of screens.
FLuc counter: qHTS profiling assay for firefly luciferase inhibitor/activator using purifed enzyme and Km concentrations of substrates (counterscreen for miR-21 project); Luciferin 4-monooxygenase (Photinus pyralis), P08659; purified FLuc, Km substrates, luminescence inhibition; Potency, µM (series often up to 57.5 µM), without a hit: top-dose activity change, negative = inhibition, most hits filed as inhibitors; hit rate 6.9% among 360,000; AID 588342, 2011;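 note: plate controls were vehicle for no effect and reference inhibitor for full effect; nearly all actives have a fitted effect of over 55% in size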
Target sequence (P08659 whole entry, looked up): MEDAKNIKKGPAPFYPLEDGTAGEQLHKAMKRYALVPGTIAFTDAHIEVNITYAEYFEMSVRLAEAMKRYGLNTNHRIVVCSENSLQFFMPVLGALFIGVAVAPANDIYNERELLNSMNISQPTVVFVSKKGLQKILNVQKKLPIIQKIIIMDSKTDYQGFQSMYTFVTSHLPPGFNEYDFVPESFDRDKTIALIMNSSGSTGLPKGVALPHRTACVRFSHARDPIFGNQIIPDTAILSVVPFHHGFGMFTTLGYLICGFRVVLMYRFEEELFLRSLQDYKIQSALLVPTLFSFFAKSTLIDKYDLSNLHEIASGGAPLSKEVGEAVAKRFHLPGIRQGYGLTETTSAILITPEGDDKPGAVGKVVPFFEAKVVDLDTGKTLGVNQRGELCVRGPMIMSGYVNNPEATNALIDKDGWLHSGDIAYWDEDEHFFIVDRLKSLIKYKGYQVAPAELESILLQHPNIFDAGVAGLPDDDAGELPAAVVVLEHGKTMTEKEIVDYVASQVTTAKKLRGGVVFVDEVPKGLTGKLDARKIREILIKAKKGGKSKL
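Biochemical qHTS of compounds, final roughly 60 µM downward over six points, against 10 nM purified firefly luciferase using Km concentrations of substrates (10 uM D-luciferin, 10 uM ATP) in Tris acetate pH 7.5 buffer; luminescence output.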
NPC1 prom act: qHTS Assay for NPC1 Promoter Activators; hit rate 2.4% among 320,000; Potency, µM (series often up to 9.22 µM), inactives show top-dose activation, hits mostly activators; Huh7 NPC1 promoter luciferase reporter, 24 h; note: % of control where 0% means no effect; nearly all actives have a fitted effect of over 60% in size
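Stable NPC1-promoter luciferase Huh7 line; cpd (DMSO) 24 h, 37 °C, 5% CO2; Amplite luciferase reagent 10 min RT; luminescence readout. qHTS format.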
ELG1 genotoxic: qHTS screen for small molecules that induce genotoxicity in human embryonic kidney (HEK293T) cells expressing luciferase-tagged ELG1; HEK293T ELG1-luciferase reporter, luminescence, 16 h; Potency, µM (top dose mostly 46 µM), inactives show at the top dose activity change, positive = activation, hits mostly activators; hit rate 1.3% among 330,000; AID 504466, 2011; note: % of control where 0% means no effect; nearly all actives have a fitted effect of over 60% in size
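Reporter readout depends on ELG1 protein level, which increases with genetic stress. After 16 hr compound exposure at 37 °C, luciferase activity was quantified using ONE-Glo.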
Rab9 promoter act: qHTS Assay for Rab9 Promoter Activators | Huh7 Rab9 promoter-luciferase reporter, luminescence, 24 h | Potency, µM (top dose mostly 9.22 µM), inactives show at the highest dose activation, negative = inhibition, hits mostly activators | hit rate 2.8% among 320,000; note: % of control where 0% means no effect; nearly all actives have a fitted effect of over 60% in size
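Luminescence read-out: Huh7 cells stably expressing Rab9-luciferase, treated 24 h with compound at 37 °C, then lysed with luciferase reagent for 10 min at ambient before reading.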
ELG1 repair inh: qHTS screen for small molecules that inhibit ELG1-dependent DNA repair in human embryonic kidney (HEK293T) cells expressing luciferase-tagged ELG1 | Potency, µM (series often up to 46.1 µM), without a hit: top-dose activity change, negative = inhibition, actives largely listed as inhibitors | HEK293T ELG1-luciferase reporter, luminescence, 16 h; DNA damage induced by 5-fluorouridine | hit rate 2.3% among 330,000; note: % is set by controls: 0 for no effect and ±100 for the full control effect; nearly all actives have a fitted effect of over 55% in size
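In this reporter screen, reduction of luminescence relative to DMSO vehicle indicated activity. Compounds and 5-fluorouridine were added together to 2,000 cells per well, incubated for 16 hr at 37 °C, then developed with ONE-Glo.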
SMN2 splice up: qHTS Assay for Enhancers of SMN2 Splice Variant Expression; hit rate 2.8% among 210,000; Potency, µM (titrated, usually from 46.1 µM), for the others: top-dose activity change, positive = activation, most hits filed as activators; HEK293 SMN2-luciferase splicing reporter, luminescence, 30-36 h; AID 1458, 2008; note: % of control where 0% means no effect; nearly all actives have a fitted effect of over 55% in size
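qHTS luciferase splicing reporter: luminescence rises when SMN2 exon 7 is included in transfected HEK293 cells. Compound exposure lasted 30-36 h at 37C, with 4.5 mM final sodium butyrate as control, followed by a ONE-Glo read.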
Numbers without * were called inactive; ? = inconclusive; . = not tested or not shown; [ ] = another dose, or the depositor's remark. Calls come from the whole dose curve; as a rule, active = well fitted curve in the direction sought with a large enough effect; inconclusive = small, poorly fitted or top-dose-only effect, or another doubt; inactive = no such curve, though single readings can be large; an effect the other way counts as inactive or inconclusive. Potency is the fitted concentration of half-maximal effect.

SMILES	FLuc counter	NPC1 prom act	ELG1 genotoxic	Rab9 promoter act	ELG1 repair inh	SMN2 splice up
CCOC(=O)c1c(NC(=O)c2cccc(N3C(=O)CCC3=O)c2)sc(C)c1C	-6%	-3%	-4%	11%	?	-3%
Cc1c(Cl)cccc1NC(=O)CN1C(=O)CCn2nc(-c3cccn3C)cc21	5%	.	.	.	.	.
O=C(CCCN1C(=O)C(c2ccccc2)Oc2cccnc21)Nc1ccc(Br)cc1F (stereo not given)	2%	.	.	.	.	.
O=c1c(Cl)c(N2CCN(c3ccc(F)cc3)CC2)cnn1-c1nc2ccccc2s1	19µM*	29%	?	?	?	13µM*
O=C(NCc1ccc2c(c1)OCO2)c1cc(-c2ccccc2Cl)on1	17µM*	1%	9%	-2%	18%	12%
N#C/C(=C\c1cccs1)C(=O)c1ccccc1	15µM*	2%	4%	8%	12%	.
Cc1cc(C)n2nc(SCc3nnc(SCc4ccccc4C)s3)nc2n1	?	0%	-6%	-2%	?	-23%
Cc1ccc(C)c(N2CCN(C(=O)CCc3c(C)nn(-c4ccc(N5CCCC5)nn4)c3C)CC2)c1	-3%	.	.	.	.	.
CCOc1ccc(NC(=O)c2cc3ccccc3cc2O)cc1	0.76µM*	?	?	2.8µM*	?	.
C(=C\c1ccccc1)/C=N/Nc1nncc(-c2ccccc2)n1	3%	-2%	0%	-5%	10%	-11%
O=c1oc(-c2cccs2)nc2sc3c(c12)CCCCC3	1.2µM*	?	1%	?	?	16µM*
Brc1ccc(-c2nc(-c3ccncc3)no2)o1	?	?	18µM*	?	?	?
Cc1ccsc1/C=C/c1ccc2cccc(O)c2n1	2.7µM*	?	9.2µM*	3.5µM*	?	?
Brc1c(-c2ccccc2)nc2n1Cc1ccccc1-2	0.85µM*	?	18µM*	4µM*	?	.
O=C(C1CCCN(S(=O)(=O)c2cccc3nsnc23)C1)N1CC=C(c2ccccc2)CC1 (stereo not given)	2%	-1%	-12%	-1%	?	-50%
CCn1c(=O)c2cc(C(=O)NCCCN3CCN(C)CC3)sc2c2ccccc21	-7%	.	.	.	.	-16%
COc1cc(CCC(=O)Nc2ccc(Cl)c(C(F)(F)F)c2)cc(OC)c1OC	-1%	-4%	-4%	2%	?	-24%
CC(C)n1c(NCCc2ccccc2)nc2c1c(=O)n(C)c(=O)n2C	0%	-9%	-8%	-16%	18µM*	-78%
Cc1ccc(S(=O)(=O)n2nc(-c3ccccc3)nc2NCc2ccccc2Cl)cc1	3%	.	.	.	.	2%
Cc1cccc(NC(=O)C(=O)NNC(=O)c2ccc(C(C)(C)C)cc2)c1	-19%	0%	5%	21%	3%	.
N=C(N)c1ccc(N2CCN(C3CCN(CC(=O)O)CC3)CC2)cc1	.	.	.	.	.	-6%
Fc1ccc(/C=N/c2c(-c3ccc(F)cc3)nc3n2CCS3)cc1	1%	0%	2%	-7%	10%	7%
O=C(Nc1ccc2nc(-c3ccco3)c(-c3ccco3)nc2c1)N1CCN(c2ccccn2)CC1	?	1%	-14%	1%	12µM*	?
COc1ccc(C(=O)Nc2cccc(C(=O)NCc3ccccc3)c2)cc1	12µM*	3%	-5%	-2%	-10%	1%
CCOC(=O)C1CCN(S(=O)(=O)c2cccc(-c3cn4cccnc4n3)c2)CC1	6%	-7%	2%	?	13µM*	-31%
